# Assay results as given in the supplement of paper PMC8728848.
# Shown is part of a subset that was picked to be rich in the strongest signals.
# B1: PX9961W-pdi-543-27-543 (Parabacteroides distasonis) (protein)
# chain: EGNATTTSYFLNDQQAIDAIDGLYERFHQEGCYGRELFWEQGAACDIVWGRTRGYNSLATLAYTGDESPLRDVFSRMYSTMSRANWIIQELVKKEKGTTLTAVEKRSLGEAYFSRGWAHYLIAYRYGTDKQGVPFVRYEDFPDDYDNSIPPQQATVMDNYKLIIEDMDKAIAYLPIFESYDADNRGRAHQAAAVAFKAKTYAYWATWDATQWNNVIEMVNQLENNYNRDLAPTFAELFSSDLKDYWNAEYLWTIPSIGGALPGGTEFPGIILENKGWGKYNGWGQMKPSYDIYEEMAKDGKGNDRLVRSILEYNQEFPFFGETRKFWSTSDLEAGFMINKYMDAFKYSDPVGEGAVSANGDWPTVRVNFPIIRFAEMLLFRAEAYLMTGQADKATADINRIRLRSNLTPLTGTATMKDLYHERRCELAFEFTDHLFDLKRWNRSSNADIKTLADKELNAHPRIRRYEDRANPESAFTIIGYEDYTNKNAYQAHMMVFPYPSEEITKSNGQLKQNEGY
# What was measured:
# Assay in all cases: glycan array binding signal (z-score within array); higher = stronger binding
# Settings in all cases: glycan notation: IUPAC condensed, linker removed
# [1] = target: Fuc(a1-2)Gal(b1-4)GlcNAc
# Procedure, shortened: (§1)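 The Consortium for Functional Glycomics database supplied 3228 glycan arrays, of which those lacking an available protein sequence were dropped. The binding signal, a within-array Z-score, was averaged across arrays of the same protein sequence and across linkers. Negative scores can be read as non-binding.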
# [2] = target: Fuc(a1-2)Gal(b1-4)GlcNAc(b1-3)Gal(b1-4)GlcNAc(b1-2)Man(a1-3)[Fuc(a1-2)Gal(b1-4)GlcNAc(b1-3)Gal(b1-4)GlcNAc(b1-2)Man(a1-6)]Man(b1-4)GlcNAc(b1-4)GlcNAc
# Procedure, shortened: as §1
# [3] = target: Fuc(a1-2)[Gal(a1-3)]Gal(b1-3)GalNAc(b1-3)Gal(a1-4)Gal(b1-4)Glc
# Procedure, shortened: as §1
# [4] = target: Fuc(a1-2)[GalNAc(a1-3)]Gal(b1-4)GlcNAc(b1-2)Man
# Procedure, shortened: as §1
# [5] = target: Fuc(a1-4)GlcNAc
# Procedure, shortened: as §1
# [6] = target: Gal(a1-3)Gal(b1-3)GlcNAc(b1-6)GalNAc
# Procedure, shortened: as §1
# [7] = target: Gal(a1-3)[Gal(a1-4)]Gal(b1-4)GlcNAc
# Procedure, shortened: as §1
# [8] = target: Gal(a1-4)GlcNAc
# Procedure, shortened: as §1
# [9] = target: Gal(b1-3)GlcNAc(b1-3)Gal(b1-4)GlcNAc(b1-2)[Gal(b1-3)GlcNAc(b1-3)Gal(b1-4)GlcNAc(b1-6)]Man(a1-6)[Gal(b1-3)GlcNAc(b1-3)Gal(b1-4)GlcNAc(b1-2)Man(a1-3)]Man(b1-4)GlcNAc(b1-4)[Fuc(a1-6)]GlcNAc
# Procedure, shortened: as §1
# [10] = target: Gal(b1-3)GlcNAc(b1-3)Gal(b1-4)GlcNAc(b1-6)[Gal(b1-3)GlcNAc(b1-3)]Gal(b1-4)Glc
# Procedure, shortened: as §1
# [11] = target: Gal(b1-4)GlcNAc(b1-2)Man(a1-3)[Gal(b1-4)GlcNAc(b1-2)Man(a1-6)]Man(b1-4)GlcNAc(b1-4)GlcNAc
# Procedure, shortened: as §1
# [12] = target: Gal(b1-4)GlcNAc(b1-2)[Gal(b1-4)GlcNAc(b1-4)]Man(a1-3)[GlcNAc(b1-4)][Gal(b1-4)GlcNAc(b1-2)Man(a1-6)]Man(b1-4)GlcNAc(b1-4)GlcNAc
# Procedure, shortened: as §1
# [13] = target: Gal(b1-4)GlcNAc(b1-3)Gal(b1-4)GlcNAc(b1-3)Gal(b1-4)GlcNAc
# Procedure, shortened: as §1
# [14] = target: Gal(b1-4)GlcNAc(b1-3)Gal(b1-4)GlcNAc(b1-3)Gal(b1-4)GlcNAc(b1-3)Gal(b1-4)GlcNAc(b1-3)Gal(b1-4)GlcNAc(b1-2)[Gal(b1-4)GlcNAc(b1-3)Gal(b1-4)GlcNAc(b1-3)Gal(b1-4)GlcNAc(b1-3)Gal(b1-4)GlcNAc(b1-3)Gal(b1-4)GlcNAc(b1-6)]Man(a1-6)[Gal(b1-4)GlcNAc(b1-3)Gal(b1-4)GlcNAc(b1-3)Gal(b1-4)GlcNAc(b1-3)Gal(b1-4)GlcNAc(b1-3)Gal(b1-4)GlcNAc(b1-2)Man(a1-3)]Man(b1-4)GlcNAc(b1-4)[Fuc(a1-6)]GlcNAc
# Procedure, shortened: as §1
# [15] = target: Gal(b1-4)GlcNAc(b1-3)[GlcNAc(b1-6)]Gal(b1-4)GlcNAc
# Procedure, shortened: as §1
# [16] = target: Gal(b1-4)GlcNAc(b1-6)GalNAc
# Procedure, shortened: as §1
# [17] = target: Gal4S(b1-4)GlcNAc
# Procedure, shortened: as §1
# [18] = target: GalNAc(a1-3)Gal
# Procedure, shortened: as §1
# [19] = target: GalNAc(b1-4)GlcNAc(b1-3)GalNAc(b1-4)GlcNAc
# Procedure, shortened: as §1
# [20] = target: GlcNAc(b1-3)Gal(b1-4)GlcNAc(b1-2)[GlcNAc(b1-3)Gal(b1-4)GlcNAc(b1-6)]Man(a1-6)[GlcNAc(b1-3)Gal(b1-4)GlcNAc(b1-2)Man(a1-3)]Man(b1-4)GlcNAc(b1-4)GlcNAc
# Procedure, shortened: as §1
# [21] = target: GlcNAc(b1-3)Gal(b1-4)GlcNAc(b1-3)Gal(b1-4)GlcNAc(b1-2)Man(a1-3)[GlcNAc(b1-3)Gal(b1-4)GlcNAc(b1-3)Gal(b1-4)GlcNAc(b1-2)Man(a1-6)]Man(b1-4)GlcNAc(b1-4)GlcNAc
# Procedure, shortened: as §1
# [22] = target: GlcNAc(b1-3)Gal(b1-4)GlcNAc(b1-3)Gal(b1-4)GlcNAc(b1-3)Gal(b1-4)GlcNAc(b1-2)Man(a1-3)[GlcNAc(b1-3)Gal(b1-4)GlcNAc(b1-3)Gal(b1-4)GlcNAc(b1-3)Gal(b1-4)GlcNAc(b1-2)Man(a1-6)]Man(b1-4)GlcNAc(b1-4)[Fuc(a1-6)]GlcNAc
# Procedure, shortened: as §1
# [23] = target: GlcNAc(b1-3)Gal(b1-4)GlcNAc(b1-3)Gal(b1-4)GlcNAc(b1-3)Gal(b1-4)GlcNAc(b1-3)Gal(b1-4)GlcNAc(b1-2)Man(a1-3)[GlcNAc(b1-3)Gal(b1-4)GlcNAc(b1-3)Gal(b1-4)GlcNAc(b1-3)Gal(b1-4)GlcNAc(b1-3)Gal(b1-4)GlcNAc(b1-2)Man(a1-6)]Man(b1-4)GlcNAc(b1-4)[Fuc(a1-6)]GlcNAc
# Procedure, shortened: as §1
# [24] = target: GlcNAc(b1-3)Gal(b1-4)GlcNAc(b1-3)Gal(b1-4)GlcNAc(b1-3)Gal(b1-4)GlcNAc(b1-3)Gal(b1-4)GlcNAc(b1-2)[GlcNAc(b1-3)Gal(b1-4)GlcNAc(b1-3)Gal(b1-4)GlcNAc(b1-3)Gal(b1-4)GlcNAc(b1-3)Gal(b1-4)GlcNAc(b1-6)]Man(a1-6)[GlcNAc(b1-3)Gal(b1-4)GlcNAc(b1-3)Gal(b1-4)GlcNAc(b1-3)Gal(b1-4)GlcNAc(b1-3)Gal(b1-4)GlcNAc(b1-2)Man(a1-3)]Man(b1-4)GlcNAc(b1-4)[Fuc(a1-6)]GlcNAc
# Procedure, shortened: as §1
# [25] = target: GlcNAc(b1-4)[GlcNAc(b1-6)]GalNAc
# Procedure, shortened: as §1
# [26] = target: Kdn(a2-3)Gal(b1-4)GlcNAc
# Procedure, shortened: as §1
# [27] = target: Neu5Ac(a2-3)Gal(b1-3)[Fuc(a1-4)]GlcNAc
# Procedure, shortened: as §1
# [28] = target: Neu5Ac(a2-3)Gal(b1-3)[Fuc(a1-4)]GlcNAc(b1-3)Gal(b1-3)[Fuc(a1-4)]GlcNAc
# Procedure, shortened: as §1
# [29] = target: Neu5Ac(a2-3)Gal(b1-3)[Neu5Ac(a2-6)]GalNAc
# Procedure, shortened: as §1
# [30] = target: Neu5Ac(a2-3)Gal(b1-4)GlcNAc(b1-2)Man(a1-3)[Neu5Ac(a2-3)Gal(b1-4)GlcNAc(b1-2)Man(a1-6)]Man(b1-4)GlcNAc(b1-4)GlcNAc
# Procedure, shortened: as §1
# [31] = target: Neu5Ac(a2-3)Gal(b1-4)GlcNAc(b1-3)Gal(b1-4)GlcNAc
# Procedure, shortened: as §1
# [32] = target: Neu5Ac(a2-3)Gal(b1-4)GlcNAc(b1-3)[Neu5Ac(a2-3)Gal(b1-4)GlcNAc(b1-6)]GalNAc
# Procedure, shortened: as §1
# [33] = target: Neu5Ac(a2-3)Gal(b1-4)[Fuc(a1-3)]GlcNAc
# Procedure, shortened: as §1
# [34] = target: Neu5Ac(a2-6)Gal(b1-4)GlcNAc(b1-2)Man(a1-3)[GlcNAc(b1-4)][Neu5Ac(a2-6)Gal(b1-4)GlcNAc(b1-2)Man(a1-6)]Man(b1-4)GlcNAc(b1-4)GlcNAc
# Procedure, shortened: as §1
# [35] = target: Neu5Ac(a2-6)Gal(b1-4)GlcNAc(b1-2)Man(a1-3)[Neu5Ac(a2-3)Gal(b1-4)GlcNAc(b1-2)Man(a1-6)]Man(b1-4)GlcNAc(b1-4)GlcNAc
# Procedure, shortened: as §1
# [36] = target: Neu5Ac(a2-6)Gal(b1-4)GlcNAc(b1-2)Man(a1-3)[Neu5Ac(a2-6)Gal(b1-4)GlcNAc(b1-2)Man(a1-6)]Man(b1-4)GlcNAc(b1-4)GlcNAc
# Procedure, shortened: as §1
# [37] = target: Neu5Ac(a2-6)Gal(b1-4)GlcNAc(b1-2)Man(a1-3)[Neu5Ac(a2-6)Gal(b1-4)GlcNAc(b1-2)Man(a1-6)]Man(b1-4)GlcNAc(b1-4)[Fuc(a1-6)]GlcNAc
# Procedure, shortened: as §1
# [38] = target: Neu5Ac(a2-6)Gal(b1-4)GlcNAc(b1-3)Gal(b1-4)GlcNAc(b1-3)Gal(b1-4)GlcNAc
# Procedure, shortened: as §1
# [39] = target: Neu5Ac(a2-6)Gal(b1-4)GlcNAc(b1-6)GalNAc
# Procedure, shortened: as §1
# [40] = target: Neu5Ac(a2-6)Gal(b1-4)GlcNAc6S
# Procedure, shortened: as §1
# [41] = target: Neu5Ac(a2-8)Neu5Ac(a2-3)Gal(b1-4)GlcNAc
# Procedure, shortened: as §1
# [42] = target: Neu5Ac(a2-8)Neu5Gc(a2-3)Gal(b1-4)GlcNAc
# Procedure, shortened: as §1
# [43] = target: Neu5Gc(a2-3)Gal(b1-3)GlcNAc
# Procedure, shortened: as §1
# [44] = target: Neu5Gc(a2-3)Gal(b1-3)[Fuc(a1-4)]GlcNAc
# Procedure, shortened: as §1
# [45] = target: Neu5Gc(a2-8)Neu5Gc(a2-3)Gal(b1-4)GlcNAc(b1-3)Gal(b1-4)GlcNAc
# Procedure, shortened: as §1
# [46] = target: Neu5Gc(a2-8)Neu5Gc(a2-6)Gal(b1-4)GlcNAc
# Procedure, shortened: as §1
binder,measurement,setting,value
B1,glycan array binding signal (z-score),[1],-0.724
same,glycan array binding signal (z-score),[2],0.321
same,glycan array binding signal (z-score),[3],-0.488
same,glycan array binding signal (z-score),[4],0.843
same,glycan array binding signal (z-score),[5],-0.806
same,glycan array binding signal (z-score),[6],-0.936
same,glycan array binding signal (z-score),[7],4.9
same,glycan array binding signal (z-score),[8],-0.436
same,glycan array binding signal (z-score),[9],3.68
same,glycan array binding signal (z-score),[10],2.47
same,glycan array binding signal (z-score),[11],0.803
same,glycan array binding signal (z-score),[12],-0.379
same,glycan array binding signal (z-score),[13],0.348
same,glycan array binding signal (z-score),[14],2.95
same,glycan array binding signal (z-score),[15],-1.13
same,glycan array binding signal (z-score),[16],0.97
same,glycan array binding signal (z-score),[17],-0.282
same,glycan array binding signal (z-score),[18],-0.723
same,glycan array binding signal (z-score),[19],-0.156
same,glycan array binding signal (z-score),[20],2.42
same,glycan array binding signal (z-score),[21],2.38
same,glycan array binding signal (z-score),[22],1.14
same,glycan array binding signal (z-score),[23],2.16
same,glycan array binding signal (z-score),[24],2.07
same,glycan array binding signal (z-score),[25],0.793
same,glycan array binding signal (z-score),[26],-0.351
same,glycan array binding signal (z-score),[27],-0.779
same,glycan array binding signal (z-score),[28],2.45
same,glycan array binding signal (z-score),[29],-1.05
same,glycan array binding signal (z-score),[30],-0.589
same,glycan array binding signal (z-score),[31],-0.712
same,glycan array binding signal (z-score),[32],-0.167
same,glycan array binding signal (z-score),[33],-0.648
same,glycan array binding signal (z-score),[34],-0.023
same,glycan array binding signal (z-score),[35],-0.733
same,glycan array binding signal (z-score),[36],-0.249
same,glycan array binding signal (z-score),[37],0.138
same,glycan array binding signal (z-score),[38],-0.315
same,glycan array binding signal (z-score),[39],0.508
same,glycan array binding signal (z-score),[40],-0.912
same,glycan array binding signal (z-score),[41],-0.026
same,glycan array binding signal (z-score),[42],14.4
same,glycan array binding signal (z-score),[43],-0.935
same,glycan array binding signal (z-score),[44],-0.874
same,glycan array binding signal (z-score),[45],-0.859
same,glycan array binding signal (z-score),[46],0.393
